# Several values for one entry are separate records, joined by “and”; a condition that tells them apart may be missing. Identical values can stand only once. This is part of a sample that, as a whole, favours compounds with a hit. Of some 79,000 tested, about 15% had one in any assay. Some compounds were tested as several samples or in several runs, with calls that do not always agree. Activity calls are given as the source filed them. Cut-off read from the data, not from the text of the source: active = growth inhibition above about 70%; inactive = the rest.
# Columns and labels:
# [1] = NCI Yeast Anticancer Drug Screen. Data for the rad50 strain (AID 155);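 note: 0% = growth of vehicle-only cultures of the same strain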; conditions: S. cerevisiae rad50 strain growth inhibition, stronger effect = higher value
# Procedure, shortened: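 A DNA repair-deficient yeast mutant serves as the test organism; compound-induced growth inhibition is calculated against vehicle-treated cells.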
# [2] = NCI Yeast Anticancer Drug Screen. Data for the mec2-1 strain (AID 157); conditions: S. cerevisiae mec2-1 strain, stronger effect = higher value
# Procedure, shortened: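 Mutant yeast (mec2-1) grown with compound; growth inhibition relative to vehicle control reported.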
# [3] = NCI Yeast Anticancer Drug Screen. Data for the sgs1 mgt1 strain (AID 161);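 note: 0% = growth of cultures given vehicle only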; conditions: S. cerevisiae sgs1 mgt1 strain, stronger effect = higher value
# Procedure, shortened: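 Percent growth inhibition was derived by comparing compound-exposed mutant yeast with vehicle-exposed cultures. The strain carries alterations in DNA damage repair.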
# [4] = NCI Yeast Anticancer Drug Screen. Data for the cln2 rad14 strain (AID 165);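 note: 0% = growth equal to vehicle treated cultures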; conditions: S. cerevisiae cln2 rad14 strain, stronger effect = higher value
# Procedure, shortened: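 Readout is yeast growth inhibition versus vehicle-treated controls, using a strain with cln2 and rad14 alterations exposed to compound.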
# [5] = NCI Yeast Anticancer Drug Screen. Data for the bub3 strain (AID 167); conditions: S. cerevisiae bub3 mutant strain, stronger effect = higher value
# Procedure, shortened: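 Inhibition values come from growth of compound-treated mutant yeast normalised to vehicle-treated controls.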
# [6] = NCI Yeast Anticancer Drug Screen. Data for the mlh1 rad18 strain (AID 175); conditions: S. cerevisiae mlh1 rad18 strain growth inhibition, stronger effect = higher value
# Procedure, shortened: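 Genetically defined yeast (DNA repair-deficient) exposed to compounds; growth inhibition determined relative to vehicle.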
# [7] = at 5.0 µM (retest, dose inferred, filed as 0.5)
# [8] = at 50.0 µM (retest, dose inferred, filed as 5.0)
SMILES,"growth inhibition [1, 7]","growth inhibition [1, 8]",growth inhibition ([1]; at 50.0 µM),"growth inhibition [2, 7]","growth inhibition [2, 8]",growth inhibition ([2]; at 50.0 µM),"growth inhibition [3, 7]","growth inhibition [3, 8]",growth inhibition ([3]; at 50.0 µM),"growth inhibition [4, 7]","growth inhibition [4, 8]",growth inhibition ([4]; at 50.0 µM),"growth inhibition [5, 7]","growth inhibition [5, 8]",growth inhibition ([5]; at 50.0 µM),"growth inhibition [6, 7]","growth inhibition [6, 8]",growth inhibition ([6]; at 50.0 µM)
O=c1c(O)cccc2cc(O)c(O)c(O)c12,9% (inactive) and 29% (inactive),90% (active) and 98% (active),89.2% (active) and 90.3% (active),-22% (inactive) and 25% (inactive),94% (active) and 98% (active),91.4% (active) and 91.2% (active),-4% (inactive) and 36% (inactive),92% (active) and 98% (active),89.7% (active) and 91.3% (active),12% (inactive) and 6% (inactive),91% (active) and 97% (active),85.5% (active) and 87.5% (active),5% (inactive) and 29% (inactive),94% (active) and 97% (active),87% (active) and 90.2% (active),-4% (inactive) and 48% (inactive),93% (active) and 97% (active),87.2% (active) and 91.1% (active)
COC(=O)c1nnn(-c2ccc(S(N)(=O)=O)cc2)c1N,-9% (inactive),-16% (inactive),36.6% (inactive),-4% (inactive),-10% (inactive),19.6% (inactive),-9% (inactive),-20% (inactive),53.5% (inactive),1% (inactive),1% (inactive),18.7% (inactive),-22% (inactive),-7% (inactive),-4.45% (inactive),-13% (inactive),-23% (inactive),64.9% (inactive)
COc1ccccc1NC(=O)C(/C=N/C(=S)NCCNc1ccc(OC)c(OC)c1)=C(\C)O,1% (inactive),3% (inactive),9.7% (inactive),-55% (inactive),-10% (inactive),-2.25% (inactive),2% (inactive),-8% (inactive),16.4% (inactive),-22% (inactive),-14% (inactive),43.2% (inactive),2% (inactive),-27% (inactive),7.25% (inactive),10% (inactive),-2% (inactive),15.1% (inactive)
O=C1C(CN(Cc2ccccc2)Cc2ccccc2)CCCC1CN(Cc1ccccc1)Cc1ccccc1 (centres undefined),4% (inactive),17% (inactive),90.6% (active) and -1.45% (inactive),-3% (inactive),22% (inactive),73% (active) and 25.6% (inactive),4% (inactive),46% (inactive),72.7% (active) and 21.9% (inactive),-20% (inactive),7% (inactive),23.6% (inactive) and 67.8% (inactive),-16% (inactive),47% (inactive),83.2% (active) and 21.4% (inactive),-3% (inactive),58% (inactive),80.8% (active) and 14.2% (inactive)
COc1ccc(Oc2ccccc2N)cc1,0% (inactive),93% (active),83.7% (active),-1% (inactive),95% (active),59.3% (inactive),-2% (inactive),93% (active),69.3% (inactive),-8% (inactive),95% (active),88.3% (active),6% (inactive),93% (active),63.4% (inactive),-3% (inactive),96% (active),90.5% (active)
CCC1CCCC(=O)C1 (centres undefined),2% (inactive),2% (inactive),89.2% (active),-1% (inactive),-5% (inactive),53.6% (inactive),0% (inactive),-1% (inactive),14.1% (inactive),3% (inactive),1% (inactive),36.2% (inactive),2% (inactive),2% (inactive),99.4% (active),-2% (inactive),0% (inactive),91.8% (active)
C[C@H](CCC(=O)O)[C@H]1CC[C@H]2[C@@H]3[C@H](O)C[C@@H]4C[C@H](O)CC[C@]4(C)[C@H]3CC[C@]12C,24% (inactive),94% (active),90% (active),-14% (inactive),96% (active),91.3% (active),9% (inactive),96% (active),92.3% (active),19% (inactive),96% (active),90.2% (active),-3% (inactive),98% (active),90.5% (active),6% (inactive),97% (active),90.2% (active)
OC(c1nc2ccccc2[nH]1)C(O)C(O)C(O)c1nc2ccccc2[nH]1 (centres undefined),-2% (inactive),-28% (inactive),-8.95% (inactive) and 19.2% (inactive),-25% (inactive),-18% (inactive),-15.1% (inactive) and 2.95% (inactive),-20% (inactive),1% (inactive),-18.4% (inactive) and 17.9% (inactive),0% (inactive),-3% (inactive),2.25% (inactive) and -6.8% (inactive),-15% (inactive),-28% (inactive),-38.5% (inactive) and 44.8% (inactive),-22% (inactive),-49% (inactive),2.85% (inactive) and 22% (inactive)
